Source: the supplement of paper PMC10849652
Of roughly 7,900 targets only a part is listed; those with a hit were picked by preference. About 0.6% of all pairs of compound and target were hits. Unmarked numbers belong to inactive results.

How the values were obtained:
Test in all cases: log2 fold change, soluble protein after heating vs DMSO (PISA); higher = thermal stabilisation; K562 cells, 10 uM, 30 min; active = over 0.2 and 3.5 SD of the protein, either way, in both replicates (recomputed)
[1] = compound: CS(=O)(=O)c1ccc(-c2cnc(N)c(C(=O)Nc3ccccc3)n2)cc1
How it was run: (§1)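 K562 cells at 2×10^6 cells/mL were treated for 30 min with 10 μM compound, and aliquots were heated for 3 min over 48°C-58°C before pooling. Extraction used PBS with 0.5% NP-40 at 4°C, and soluble protein was the supernatant after 21,000xg for 90 min, measured by TMTpro 16plex LC-MS/MS with channel sums equalised. Thermal stability values, relative to control samples and from duplicates, are log2 fold changes.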

crizotinib = compound: C[C@@H](Oc1cc(-c2cnn(C3CCNCC3)c2)cnc1N)c1c(Cl)ccc(F)c1Cl [crizotinib]
How it was run: as §1

[2] = compound: C[C@@H]1COCCN1C2=NC(=NC(=C2)C3(CC3)S(=O)(=O)C)C4=C5C=CNC5=CC=C4
How it was run: as §1

[3] = compound: C[C@H](C1=CC=C(C=C1)C(=O)NC2=C3C=CNC3=NC=C2)N
How it was run: as §1

duvelisib = compound: C[C@H](Nc1ncnc2nc[nH]c12)c1cc2cccc(Cl)c2c(=O)n1-c1ccccc1 [duvelisib]
How it was run: as §1

gandotinib = compound: Cc1cc(Nc2cc(CN3CCOCC3)c3nc(C)c(Cc4ccc(Cl)cc4F)n3n2)n[nH]1 [gandotinib]
How it was run: as §1

tozasertib = compound: Cc1cc(Nc2cc(N3CCN(C)CC3)nc(Sc3ccc(NC(=O)C4CC4)cc3)n2)n[nH]1 [tozasertib]
How it was run: as §1

[4] = compound: Cc1cc(SCc2sc(-c3ccc(C(F)(F)F)cc3)nc2C)ccc1OCC(=O)O
How it was run: as §1

doramapimod = compound: Cc1ccc(-n2nc(C(C)(C)C)cc2NC(=O)Nc2ccc(OCCN3CCOCC3)c3ccccc23)cc1 [doramapimod]
How it was run: as §1

ispinesib = compound: Cc1ccc(C(=O)N(CCCN)[C@@H](c2nc3cc(Cl)ccc3c(=O)n2Cc2ccccc2)C(C)C)cc1 [ispinesib]
How it was run: as §1

bafetinib = compound: Cc1ccc(NC(=O)c2ccc(CN3CC[C@H](N(C)C)C3)c(C(F)(F)F)c2)cc1Nc1nccc(-c2cncnc2)n1 [bafetinib]
How it was run: as §1

[5] = compound: Cc1cccc(CC(=O)N2CCc3c2ccc(-c2cn(C)c4ncnc(N)c24)c3F)n1
How it was run: as §1

nilotinib = compound: Cc1cn(-c2cc(NC(=O)c3ccc(C)c(Nc4nccc(-c5cccnc5)n4)c3)cc(C(F)(F)F)c2)cn1 [nilotinib]
How it was run: as §1

[6] = compound: Cc1nc(Nc2n[nH]c3c2CN(C(=O)N[C@H](CN(C)C)c2ccccc2)C3(C)C)c2sccc2n1
How it was run: as §1

dasatinib = compound: Cc1nc(Nc2ncc(C(=O)Nc3c(C)cccc3Cl)s2)cc(N2CCN(CCO)CC2)n1 [dasatinib]
How it was run: as §1

[7] = compound: Cc1ncc(-c2ccnc(Nc3ccc(S(C)(=O)=O)cc3)n2)n1C(C)C
How it was run: as §1

[8] = compound: Cn1cc(-c2ccc3c(c2)CCN3C(=O)Cc2cccc(C(F)(F)F)c2)c2c(N)ncnc21
How it was run: as §1

[9] = compound: Cn1cc(-c2ccc3nnc(C(F)(F)c4ccc5ncccc5c4)n3n2)cn1
How it was run: as §1

mubritinib = compound: FC(F)(F)c1ccc(/C=C/c2nc(COc3ccc(CCCCn4ccnn4)cc3)co2)cc1 [mubritinib]
How it was run: as §1

tipifarnib = compound: Cn1cncc1[C@@](N)(c1ccc(Cl)cc1)c1ccc2c(c1)c(-c1cccc(Cl)c1)cc(=O)n2C [tipifarnib]
How it was run: as §1

Sequence of UniProt Q93096 (Q93096 whole entry, looked up): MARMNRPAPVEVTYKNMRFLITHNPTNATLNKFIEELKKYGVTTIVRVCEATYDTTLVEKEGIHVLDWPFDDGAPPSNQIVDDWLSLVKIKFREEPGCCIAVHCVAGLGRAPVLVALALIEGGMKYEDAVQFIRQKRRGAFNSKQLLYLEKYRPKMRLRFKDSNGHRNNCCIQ
Sequence of UniProt P62191 (P62191 whole entry, looked up): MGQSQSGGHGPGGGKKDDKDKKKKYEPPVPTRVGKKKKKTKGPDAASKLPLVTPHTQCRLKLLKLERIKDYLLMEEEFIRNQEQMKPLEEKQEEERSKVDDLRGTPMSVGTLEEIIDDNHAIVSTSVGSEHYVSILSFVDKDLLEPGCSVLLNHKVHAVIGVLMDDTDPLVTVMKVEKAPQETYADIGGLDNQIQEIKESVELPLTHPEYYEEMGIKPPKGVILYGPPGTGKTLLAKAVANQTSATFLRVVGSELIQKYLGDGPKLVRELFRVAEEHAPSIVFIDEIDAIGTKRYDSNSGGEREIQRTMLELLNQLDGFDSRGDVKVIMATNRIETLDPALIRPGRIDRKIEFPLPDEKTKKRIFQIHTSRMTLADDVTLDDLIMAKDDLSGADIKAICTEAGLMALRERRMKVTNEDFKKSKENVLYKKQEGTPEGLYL
Sequence of UniProt P28065 (P28065 whole entry, looked up): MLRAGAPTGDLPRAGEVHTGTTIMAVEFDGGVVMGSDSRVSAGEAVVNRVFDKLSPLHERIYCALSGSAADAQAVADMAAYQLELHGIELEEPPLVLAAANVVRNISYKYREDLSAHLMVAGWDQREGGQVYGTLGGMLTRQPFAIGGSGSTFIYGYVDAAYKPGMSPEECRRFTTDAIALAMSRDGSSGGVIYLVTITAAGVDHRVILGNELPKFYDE
Sequence of UniProt Q6EEV4 (Q6EEV4 whole entry, looked up): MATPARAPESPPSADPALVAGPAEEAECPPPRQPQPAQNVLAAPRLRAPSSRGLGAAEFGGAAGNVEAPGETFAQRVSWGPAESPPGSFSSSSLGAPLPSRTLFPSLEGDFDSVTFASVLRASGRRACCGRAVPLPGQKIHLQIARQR
Sequence of UniProt Q15111 (Q15111 whole entry, looked up): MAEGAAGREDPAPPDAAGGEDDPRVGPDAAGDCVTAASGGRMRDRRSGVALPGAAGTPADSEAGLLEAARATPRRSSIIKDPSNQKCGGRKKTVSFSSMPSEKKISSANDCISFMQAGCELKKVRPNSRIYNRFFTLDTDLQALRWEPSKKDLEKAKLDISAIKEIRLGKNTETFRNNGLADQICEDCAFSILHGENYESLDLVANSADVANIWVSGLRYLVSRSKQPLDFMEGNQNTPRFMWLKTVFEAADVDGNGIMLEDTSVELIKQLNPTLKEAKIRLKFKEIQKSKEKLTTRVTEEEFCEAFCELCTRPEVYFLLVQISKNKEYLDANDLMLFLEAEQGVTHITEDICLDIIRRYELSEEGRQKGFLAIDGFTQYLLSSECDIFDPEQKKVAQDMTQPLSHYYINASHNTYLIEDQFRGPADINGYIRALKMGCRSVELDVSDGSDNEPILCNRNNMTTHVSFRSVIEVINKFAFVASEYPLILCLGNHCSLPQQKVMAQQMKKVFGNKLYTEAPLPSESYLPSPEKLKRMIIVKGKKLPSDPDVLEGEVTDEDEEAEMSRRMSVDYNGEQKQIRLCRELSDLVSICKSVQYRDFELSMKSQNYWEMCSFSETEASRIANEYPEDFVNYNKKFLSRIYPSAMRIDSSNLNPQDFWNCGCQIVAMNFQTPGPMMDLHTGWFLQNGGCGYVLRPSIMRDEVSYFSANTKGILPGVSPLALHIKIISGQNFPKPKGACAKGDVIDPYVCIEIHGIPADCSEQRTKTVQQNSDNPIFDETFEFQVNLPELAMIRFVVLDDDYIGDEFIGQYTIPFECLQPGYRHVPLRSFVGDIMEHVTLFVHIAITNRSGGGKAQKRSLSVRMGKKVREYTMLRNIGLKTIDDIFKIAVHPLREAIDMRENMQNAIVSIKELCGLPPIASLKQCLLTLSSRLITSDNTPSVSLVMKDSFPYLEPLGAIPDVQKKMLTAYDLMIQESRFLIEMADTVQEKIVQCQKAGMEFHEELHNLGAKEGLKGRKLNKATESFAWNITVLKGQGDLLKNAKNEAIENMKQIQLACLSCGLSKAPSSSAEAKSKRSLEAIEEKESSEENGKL
Sequence of UniProt O94806 (O94806 whole entry, looked up): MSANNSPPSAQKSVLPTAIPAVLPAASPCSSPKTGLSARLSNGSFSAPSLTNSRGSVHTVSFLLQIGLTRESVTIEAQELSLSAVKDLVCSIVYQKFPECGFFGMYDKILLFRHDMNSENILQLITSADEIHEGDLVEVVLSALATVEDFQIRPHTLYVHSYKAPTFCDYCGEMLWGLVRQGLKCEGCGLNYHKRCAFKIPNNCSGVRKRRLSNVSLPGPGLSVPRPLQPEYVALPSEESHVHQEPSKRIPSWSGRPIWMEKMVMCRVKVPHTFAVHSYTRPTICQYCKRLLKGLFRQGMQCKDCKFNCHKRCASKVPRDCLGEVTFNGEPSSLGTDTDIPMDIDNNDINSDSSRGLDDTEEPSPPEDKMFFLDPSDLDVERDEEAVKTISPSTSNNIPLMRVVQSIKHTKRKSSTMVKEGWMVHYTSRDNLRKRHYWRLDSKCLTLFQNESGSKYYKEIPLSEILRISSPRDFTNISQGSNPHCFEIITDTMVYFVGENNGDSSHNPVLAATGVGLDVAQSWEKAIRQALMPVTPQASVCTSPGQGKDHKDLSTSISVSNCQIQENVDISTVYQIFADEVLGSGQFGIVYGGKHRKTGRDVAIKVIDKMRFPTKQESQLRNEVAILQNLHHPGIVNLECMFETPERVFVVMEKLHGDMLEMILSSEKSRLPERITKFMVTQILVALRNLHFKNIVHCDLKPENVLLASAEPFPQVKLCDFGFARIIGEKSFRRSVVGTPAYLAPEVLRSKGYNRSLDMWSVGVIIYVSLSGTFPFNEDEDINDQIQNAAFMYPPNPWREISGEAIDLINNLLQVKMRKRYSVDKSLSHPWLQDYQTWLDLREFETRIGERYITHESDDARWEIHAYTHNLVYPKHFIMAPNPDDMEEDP
Sequence of UniProt P14618 (P14618 whole entry, looked up): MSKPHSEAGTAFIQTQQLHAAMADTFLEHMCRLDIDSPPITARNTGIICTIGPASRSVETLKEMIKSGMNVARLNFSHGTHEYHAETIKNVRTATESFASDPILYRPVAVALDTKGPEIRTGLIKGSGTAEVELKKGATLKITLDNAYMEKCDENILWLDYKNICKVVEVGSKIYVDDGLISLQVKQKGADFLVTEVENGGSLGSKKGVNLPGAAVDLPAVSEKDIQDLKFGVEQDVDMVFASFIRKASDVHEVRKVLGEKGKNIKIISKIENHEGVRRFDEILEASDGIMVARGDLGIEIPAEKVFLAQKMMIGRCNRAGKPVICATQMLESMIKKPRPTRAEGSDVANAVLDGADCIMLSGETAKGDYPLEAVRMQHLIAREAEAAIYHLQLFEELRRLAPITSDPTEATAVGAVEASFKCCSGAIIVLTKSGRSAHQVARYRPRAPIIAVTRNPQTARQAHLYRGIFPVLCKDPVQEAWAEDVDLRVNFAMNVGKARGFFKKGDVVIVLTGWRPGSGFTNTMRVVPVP
Sequence of UniProt Q99460 (Q99460 whole entry, looked up): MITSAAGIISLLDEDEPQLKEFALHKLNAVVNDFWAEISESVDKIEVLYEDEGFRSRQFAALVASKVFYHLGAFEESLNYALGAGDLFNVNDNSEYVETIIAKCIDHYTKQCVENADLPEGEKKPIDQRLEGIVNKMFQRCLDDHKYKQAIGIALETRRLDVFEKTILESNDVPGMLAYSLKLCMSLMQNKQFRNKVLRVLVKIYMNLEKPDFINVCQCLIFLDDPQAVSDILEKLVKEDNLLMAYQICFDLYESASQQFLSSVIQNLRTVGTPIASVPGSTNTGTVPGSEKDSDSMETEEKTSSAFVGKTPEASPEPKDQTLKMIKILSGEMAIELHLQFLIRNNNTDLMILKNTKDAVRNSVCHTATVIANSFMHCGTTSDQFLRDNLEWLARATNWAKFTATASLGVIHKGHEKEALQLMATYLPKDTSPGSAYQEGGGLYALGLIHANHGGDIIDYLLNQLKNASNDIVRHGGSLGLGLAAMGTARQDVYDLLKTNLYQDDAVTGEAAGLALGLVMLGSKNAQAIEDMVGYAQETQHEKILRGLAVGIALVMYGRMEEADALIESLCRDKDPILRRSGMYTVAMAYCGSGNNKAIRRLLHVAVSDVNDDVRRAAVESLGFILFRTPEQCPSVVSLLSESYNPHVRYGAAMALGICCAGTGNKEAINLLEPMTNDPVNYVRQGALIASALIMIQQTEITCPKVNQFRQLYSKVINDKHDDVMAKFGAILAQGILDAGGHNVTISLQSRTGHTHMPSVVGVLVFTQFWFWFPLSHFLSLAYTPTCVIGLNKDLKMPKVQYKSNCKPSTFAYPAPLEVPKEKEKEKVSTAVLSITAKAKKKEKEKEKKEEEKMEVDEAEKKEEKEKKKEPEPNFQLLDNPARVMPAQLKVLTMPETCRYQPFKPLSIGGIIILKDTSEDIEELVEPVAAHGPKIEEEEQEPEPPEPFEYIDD

Row | Target | log2 fold change [1] | log2 fold change (crizotinib) | log2 fold change [2] | log2 fold change [3] | log2 fold change (duvelisib) | log2 fold change (gandotinib) | log2 fold change (tozasertib) | log2 fold change [4] | log2 fold change (doramapimod) | log2 fold change (ispinesib) | log2 fold change (bafetinib) | log2 fold change [5] | log2 fold change (nilotinib) | log2 fold change [6] | log2 fold change (dasatinib) | log2 fold change [7] | log2 fold change [8] | log2 fold change [9] | log2 fold change (mubritinib) | log2 fold change (tipifarnib)
1 | PRG4 (UniProt Q92954) | 0.08 | -0.19 | -0.014 | 0.023 | -0.145 | 0.098 | 0.167 | 0.004 | -0.229 | -0.114 | -0.095 | 0.104 | -0.05 | 0.065 | 0 | 0.258 | 0.203 | 0.068 | -0.016 | –
2 | PKM isoform 2 (UniProt P14618) | -0.053 | -0.033 | -0.154 | – | -0.001 | 0.131 | 0.056 | 0.12 | 0.029 | 0.016 | -0.155 | 0.029 | 0.121 | -0.104 | -0.014 | 0.198 | – | 0.017 | 0.05 | 0.209
3 | PSMB9 (UniProt P28065) | 0.259 | 0 | 0.075 | 0.066 | – | 0.126 | – | – | 0.084 | – | -0.22 | -0.122 | – | – | – | – | 0.054 | – | – | 0.03
4 | PSMD1 (UniProt Q99460) | -0.009 | -0.002 | -0.075 | 0.047 | -0.081 | 0 | 0.054 | 0.017 | 0.036 | 0.048 | 0.16 | 0.037 | 0.006 | 0.041 | 0.065 | -0.017 | -0.102 | 0.019 | -0.019 | 0.068
5 | POLR2M (UniProt Q6EEV4) | -0.03 | -0.021 | 0.16 | -0.078 | -0.024 | – | -0.039 | -0.061 | -0.04 | – | -0.215 | – | 0.107 | -0.016 | -0.003 | -0.022 | 0.135 | – | 0.035 | -0.095
6 | PLCL1 (UniProt Q15111) | 0.112 | -0.03 | 0.074 | -0.263 | – | -0.14 | -0.015 | – | -0.08 | -0.162 | -0.045 | 0.039 | -0.06 | -0.197 | – | -0.324 | -0.116 | 0.028 | -0.018 | –
7 | PTP4A1 (UniProt Q93096) | 0.04 | 0.036 | -0.006 | -0.094 | -0.013 | -0.116 | 0.018 | -0.039 | -0.037 | 0.039 | -0.023 | 0.013 | 0.039 | -0.049 | 0.108 | -0.299 (active) | 0.181 | 0.093 | 0.074 | -0.005
8 | PSMC3 (UniProt E9PLG2) | 0.206 | 0.168 | 0.101 | – | 0.245 | – | -0.288 | -0.101 | -0.058 | – | 0.147 | – | – | – | 0.258 | – | – | – | 0.059 | –
9 | PRKD3 (UniProt O94806) | -0.132 | -0.292 | – | -0.189 | 0.033 | 0.092 | – | 0.039 | -0.088 | -0.237 | -0.011 | -0.231 | – | – | -0.258 | – | -0.079 | 0.006 | -0.062 | –
10 | PSMC1 (UniProt P62191) | 0.011 | 0.023 | -0.072 | 0.073 | -0.047 | 0.06 | 0.039 | 0.01 | 0.033 | -0.036 | 0.065 | 0.02 | -0.025 | 0.062 | 0.036 | -0.014 | -0.082 | 0 | -0.015 | 0.087
